Screening results (PubChem)
A selection: hits, their analogues and other compounds. The true share with any hit is near 7.8%.
Shh pathway inh: Sonic Hedgehog pathway inhibition. Shh-LIGHT2 Gli-luciferase reporter, 30 h. inhibition, % (test concentration not listed). actives 2.1% (n = 22,000). AID 2313;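 active means mean inhibition across valid replicates above about 65%, limit read from the data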;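 further: pathway switched on by Shh-conditioned medium diluted 1 in 25 in low serum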
NOMO-1 viab: STK33 inhibitor candidate reducing NOMO-1 cell viability; NOMO-1 AML viability, CellTiter-Glo luminescence, 72 h; inhibition, % (no concentration beside the values); actives 7.5% (n = 37,000); in the data active means inhibition above about 80%
MITF inh: blocks MITF activity | actives 0.28% (n = 37,000) | TRPM1 promoter luciferase, luminescence, 24 h | inhibition, % (concentration not given with the values); in the data active means inhibition above about 85%;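 further: human melanocyte line stably carrying TRPM1 promoter luciferase reporter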
Each line names hits and unclear results; the compound was inactive in the other large screens.

COc1ccc(-c2nnc(SCC(=O)Nc3cccc(C(F)(F)F)c3)n2-c2ccccc2)cc1	NOMO-1 viab inconclusive (no result: Shh pathway inh)
Cc1cc(C)c2nc(-c3ccccn3)cc(C(=O)NCc3cc(C)n(C)n3)c2c1	none (no result: Shh pathway inh)
C[C@H](CO)N1C[C@H](C)[C@H](CN(C)S(=O)(=O)c2cccs2)Oc2ccc(NC(=O)Nc3ccccc3)cc2CC1=O	none
CC(C)NC(=O)Nc1ccc2c(c1)CC(=O)N([C@H](C)CO)C[C@@H](C)[C@@H](CN(C)CC1CCCCC1)O2	none
C=C1C(=O)O[C@@H]2/C=C(/CO)CC/C=C(/C=O)C[C@@H](O)[C@@H]12	NOMO-1 viab 108.6
O=C(Nc1ccc([N+](=O)[O-])cc1Cl)c1cc(Cl)ccc1O	Shh pathway inh 88, NOMO-1 viab 120, MITF inh 106
C[C@H]1CN([C@@H](C)CO)C(=O)c2cc(NS(C)(=O)=O)ccc2O[C@H]1CN(C)Cc1ccc(C(=O)Nc2ccccc2N)cc1	none (no result: Shh pathway inh)
Nc1c2ccccc2nc2ccccc12	NOMO-1 viab 106.8
COc1ccc(S(=O)(=O)Nc2ccc3c(c2)C(=O)N([C@H](C)CO)C[C@@H](C)[C@H](CN(C)S(=O)(=O)c2ccc(Cl)cc2)O3)cc1	none (no result: Shh pathway inh)
O=C(COc1ccc(S(=O)(=O)N2CCOCC2)cc1)Nc1ccc2c(c1)OCCO2	none (no result: Shh pathway inh)
Cc1cccc(NC(=O)CCc2nc(-c3ccc(Cl)cc3)no2)c1C	none (no result: Shh pathway inh)
On1onc2c3cc(-c4ccccc4)nc3ccc21	Shh pathway inh 99, NOMO-1 viab 115
C[C@@H]1CN([C@H](C)CO)C(=O)c2cc(NC(=O)C3CC3)ccc2O[C@H]1CN(C)Cc1ccc(C(=O)O)cc1	none
Cc1ccc(C(=O)CC2(O)C(=O)N(CC(N)=O)c3ccccc32)s1 (configuration not stated)	none (no result: Shh pathway inh)
COc1ccc(NC(=O)Nc2ccc3c(c2)C(=O)N([C@H](C)CO)C[C@H](C)[C@H](CN(C)Cc2ccncc2)O3)cc1	NOMO-1 viab 94
C[C@@H]1CN([C@H](C)CO)C(=O)Cc2cc(NS(=O)(=O)c3ccc(F)cc3)ccc2O[C@H]1CN(C)Cc1ccc(Oc2ccccc2)cc1	NOMO-1 viab 127
COc1ccc(NC(=O)N(C)C[C@H]2Oc3ccc(NC(=O)Cn4cnnn4)cc3C(=O)N([C@H](C)CO)C[C@@H]2C)cc1	none
C[C@H](CO)N1C[C@H](C)[C@@H](CN(C)Cc2ccncc2)Oc2ccc(NC(=O)Cc3cn(C)c4ccccc34)cc2C1=O	NOMO-1 viab 92
O=S(=O)(c1ccc(Cl)cc1)N1CCc2ccccc21	Shh pathway inh 81, NOMO-1 viab 120
C[C@@H]1CN([C@H](C)CO)C(=O)c2cc(NC(=O)Nc3ccc(C(F)(F)F)cc3)ccc2O[C@@H]1CN(C)C(=O)Nc1ccc(F)cc1	NOMO-1 viab 84
C[C@@H]1CN([C@@H](C)CO)C(=O)Cc2cc(NC(=O)C3CC3)ccc2O[C@@H]1CN(C)C(=O)NC1CCCCC1	none
C[C@@H]1CN([C@H](C)CO)C(=O)Cc2cc(NC(=O)CCN3CCOCC3)ccc2O[C@@H]1CN(C)Cc1ccc(C(=O)O)cc1	none
CN(C)c1ccc(C(=C2C=CC(=[N+](C)C)C=C2)c2ccc(N(C)C)cc2)cc1	Shh pathway inh 97, NOMO-1 viab 112, MITF inh 109
CC(C)c1ccc(OCC(=O)Nc2cc(C(=O)O)cc(C(=O)O)c2)cc1	none (no result: Shh pathway inh)
C[C@@H]1CN([C@@H](C)CO)C(=O)c2cccc(NC(=O)Nc3ccc4c(c3)OCO4)c2O[C@@H]1CN(C)S(=O)(=O)c1ccc(F)cc1	none
COc1c(O)cc2c(c1O)C(=O)OC(C)C(O)c1c(O)c(O)c(OC)c(O)c1C(=O)OC(C)C2O (configuration not stated)	none
C[C@H]1CN([C@@H](C)CO)C(=O)c2cc(NC(=O)Nc3ccc4c(c3)OCO4)ccc2O[C@H]1CN(C)Cc1ccc(C(=O)Nc2ccccc2N)cc1	none (no result: Shh pathway inh)
CC(C)NC(=O)Nc1ccc2c(c1)C(=O)N([C@H](C)CO)C[C@H](C)[C@H](CN(C)Cc1ccc(C(F)(F)F)cc1)O2	none
Cc1noc(C)c1NC(=O)N(C)C[C@H]1Oc2ccc(NC(=O)Nc3ccc4c(c3)OCO4)cc2C(=O)N([C@@H](C)CO)C[C@@H]1C	none
COC(=O)c1cc(OC)c(OC)cc1NC(=O)c1cc(-c2cccnc2)nc2ccc(Cl)cc12	none (no result: Shh pathway inh)
NS(=O)(=O)c1cc(C(=O)O)c(NCc2ccco2)cc1Cl	none
C[C@H]1CN([C@@H](C)CO)C(=O)c2cccc(NC(=O)c3cnccn3)c2O[C@@H]1CN(C)C(=O)Nc1ccc2c(c1)OCO2	none
C[C@H]1CN([C@@H](C)CO)C(=O)c2cc(NC(=O)Nc3ccc(C(F)(F)F)cc3)ccc2O[C@H]1CN(C)Cc1ccc(Cl)c(Cl)c1	NOMO-1 viab 106.9
CCc1ccccc1NC(=O)CNS(=O)(=O)c1ccc(C)cc1	none (no result: Shh pathway inh)
